Mm-Cpn inhibitor: M. maripaludis TRiC chaperonin inhibition. purified Mm-Cpn ATPase, ADP Transcreener TR-FRET. Potency, µM (doses to about 76.9 µM), usual class: inhibitors. 330,000 compounds, 0.031% hits; also: nearly all actives have a fitted effect of over 80% in size
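Measured: ADP formation by purified Mm-CPN. Conditions: 25 nM protein, 10 uM ATP, Tris pH 7.4 with Mg2+, K+ and DTT, 37°C for 30 min. Detection: Transcreener HTRF after 30 min at room temperature.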
RGS4 inhibitor: inhibitors of human regulator of G protein signaling 4; AID 504845; Transcreener GDP fluorescence polarization, RGS4-accelerated GTP hydrolysis; P49798; Potency, µM (titrated, usually from 114 µM), actives largely listed as inhibitors; 390,000 compounds, 0.039% hits; also: nearly all actives have a fitted effect of over 75% in size
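MLSMR compounds (23 nl, pin-transferred) preincubated 10 min at room temperature with a 500nM (2x) first reagent, then RGS4 at 900nM (2x) plus Transcreener GDP mix added; fluorescence polarization (620/688 nm) read before and after 90 min at 30 °C.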
PTHR1 ag: agonists of human PTHR1 parathyroid hormone receptor | AID 743266 | Potency, µM (series often up to 115 µM), most hits filed as activators | Q03431 | HEK293 GP2 PTHR1 cells, GloSensor cAMP luminescence, 1 h | 410,000 compounds, 0.075% hits; also: nearly all actives have a fitted effect of over 55% in size
Target sequence (Q03431 whole entry, looked up): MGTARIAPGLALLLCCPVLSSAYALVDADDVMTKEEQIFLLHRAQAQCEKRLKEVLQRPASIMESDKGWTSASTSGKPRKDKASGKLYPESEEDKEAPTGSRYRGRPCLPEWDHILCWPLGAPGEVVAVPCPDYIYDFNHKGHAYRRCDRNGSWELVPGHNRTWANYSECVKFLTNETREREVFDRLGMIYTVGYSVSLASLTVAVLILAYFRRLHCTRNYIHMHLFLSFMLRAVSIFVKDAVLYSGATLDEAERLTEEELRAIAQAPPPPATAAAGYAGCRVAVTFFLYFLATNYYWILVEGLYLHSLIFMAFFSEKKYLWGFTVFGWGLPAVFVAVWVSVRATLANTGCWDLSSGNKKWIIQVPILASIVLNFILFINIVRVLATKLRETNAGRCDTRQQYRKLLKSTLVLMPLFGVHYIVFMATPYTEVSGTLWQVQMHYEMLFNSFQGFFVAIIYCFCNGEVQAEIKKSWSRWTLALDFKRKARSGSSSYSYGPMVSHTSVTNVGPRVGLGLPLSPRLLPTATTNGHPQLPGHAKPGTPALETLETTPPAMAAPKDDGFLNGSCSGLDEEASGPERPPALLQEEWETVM
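HEK-293-derived GP2 cells expressing PTHR1 and a GloSensor cAMP reporter, 3,000/well, plated overnight, given luciferin plus IBMX (each 0.5 mM as added) for 1 h at 37 °C, then compound for 1 h at 37 °C. Luminescence was read after 15 min at room temperature.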
CCT chaperon mod: changes cytosolic chaperonin activity. purified chaperonin ATPase assay, HTRF ADP detection, 30 min. activity change, % (no concentration beside the values), hits read low. 360,000 compounds, 0.3% hits. AID 651819; in the data active = activity change below about -30%
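We incubate TRiC, 40 or 20 nM final, with library compounds at 76 uM and 10 uM ATP for 30 min at 37 °C. ADP formed is detected with Transcreener HTRF reagents after 30 min at room temperature.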
ERG Ets-DNA blk: blocks human ERG Ets domain binding to DNA. 370,000 compounds, 0.028% hits. Potency, µM (series often up to 76.9 µM), usual class: inhibitors. fluorescence polarization, His-ERG Ets domain / labelled DNA. P11308; active = well fitted inhibition curve with a large enough effect in the polarisation, with a control signal flat; inconclusive = small, poorly fitted or top-dose-only effect, or effect the other way, or a change in a side signal; inactive = no such curve, though single readings can be large or run the other way; the % refers to the polarisation;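 also: polarization taken with two DNA probes labelled with fluorescein and Texas red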
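His-tagged ERG Ets domain (1 uM in the protein solution; 300mM KCl, 50mM Tris-HCl, 1mM EDTA, 1mM DTT, pH 7.5) received compound, then a probe mix of 5 nM fluorescein-DNA and 100nM Texas-615-DNA. Fluorescence polarization was read for both dyes.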
Each line names hits and unclear results; the compound was inactive in the other large screens; ! = repeats disagree. An excerpt weighted towards active compounds, which were near 0.36% of everything screened. Unless noted, calls follow the shape of the dose curve; as a rule, active = well fitted curve in the direction sought with a large enough effect; inconclusive = small, poorly fitted or top-dose-only effect, or another doubt; inactive = no such curve, though single readings can be large; an effect the other way counts as inactive or inconclusive.

Cc1ccc(-c2sc(-c3ccccc3)nc2CC(=O)Nc2ccccc2F)cc1	none
COc1ccc(-c2cc(C(F)(F)F)c(C#N)c(SCC(=O)Nc3ccccc3C#N)n2)cc1	CCT chaperon mod -45
CN(C(=O)CSc1nncn1-c1ccccc1)c1ccccc1	none
Cc1cc(C)cc(OCCn2ccnc2)c1	CCT chaperon mod -73
COC(=O)c1cccc(NC(=O)Cc2nc(-c3ccccc3)sc2-c2ccc(C)cc2)c1	Mm-Cpn inhibitor 50µM
Cc1ccc(S(=O)(=O)N2CCN(c3cc4c(cc3[N+](=O)[O-])n(C)c(=O)n4C)CC2)cc1	CCT chaperon mod -54 (no result: ERG Ets-DNA blk)
COc1cccc(NC(=O)Cc2nc(-c3ccccc3)sc2-c2ccc(C)cc2)c1	Mm-Cpn inhibitor 40µM
Cc1nn(C)c(C)c1N1C(=O)c2cccc3c(N)ccc(c23)C1=O	ERG Ets-DNA blk 35µM
CCCCc1cc(=O)oc2cc(C)c3c(C)coc3c12	none (no result: Mm-Cpn inhibitor, CCT chaperon mod)
CC(/C=C/c1ccccc1)=N\Nc1nc(-c2ccccc2)cs1	PTHR1 ag inconclusive, CCT chaperon mod -70
COc1ccccc1-c1csc(N2CCC(C(N)=O)CC2)n1	none (no result: RGS4 inhibitor, PTHR1 ag, CCT chaperon mod, ERG Ets-DNA blk)
CNC(=O)c1ccc(-c2nc(-c3ccccc3)cs2)cc1	CCT chaperon mod -45
O=C(O)c1ccc(-c2nc3scc(-c4ccccc4)c3c(=O)[nH]2)cc1	PTHR1 ag 18µM
Cc1noc(C)c1C(=O)OCC(=O)Nc1ccc(C(N)=O)cc1	none
COc1ccc(CCNC(=O)C/C(C)=N/NC(=O)C2CCCCC2)cc1OC	CCT chaperon mod -60
Cc1c(C(=O)c2ccccc2)c2ccccn2c1CCc1ccccn1	CCT chaperon mod -70
O=C(COC(=O)/C=C/c1cccc(Br)c1)NCc1ccco1	none
O=C(O)c1cc(N/N=C/c2ccc3c(c2)OCO3)ccc1Cl	none
COc1ccc(OCC(=O)Nc2nnc(S(=O)(=O)N3CCCCCC3)s2)cc1	none
Cc1noc(C)c1C(=O)OCC(=O)Nc1ccc(N2CCOCC2)cc1	PTHR1 ag 18µM
CCCOc1c(Br)cc(C(=O)OCC(=O)NC(=O)c2cccn2C)cc1OC	RGS4 inhibitor inconclusive, CCT chaperon mod -46
CCOc1ccccc1C(=O)N(Cc1cccs1)c1ccc(Cl)cc1	none (no result: Mm-Cpn inhibitor, CCT chaperon mod)
O=C(COC(=O)/C=C/c1ccccc1)NCc1ccco1	CCT chaperon mod -56 (no result: Mm-Cpn inhibitor, RGS4 inhibitor, ERG Ets-DNA blk)
O=C1C[C@@H](c2ccccc2Cl)N1S(=O)(=O)c1ccccc1[N+](=O)[O-]	none (no result: Mm-Cpn inhibitor, PTHR1 ag, CCT chaperon mod, ERG Ets-DNA blk)
N#Cc1ccccc1-c1csc(N2CCC(C(N)=O)CC2)n1	none (no result: RGS4 inhibitor, PTHR1 ag, CCT chaperon mod, ERG Ets-DNA blk)
C/C(=N\Nc1ccc(Cl)c(C(=O)O)c1)c1ccc2c(c1)OCO2	CCT chaperon mod -55
CCN(CC)CCCNC(=O)c1ccc2c(c1)NC(=O)C(CS(=O)(=O)Cc1cccc(Br)c1)N2 (configuration not stated)	PTHR1 ag 16µM (no result: Mm-Cpn inhibitor, CCT chaperon mod)
COc1ccc(-c2nc3ccccc3c(=O)n2O)cc1	PTHR1 ag 50µM
COc1ccc([C@H]2CC(=O)C=C(c3ccc(SC)cc3)C2)cc1	none
O=C(NCc1ccccc1Cl)c1ccc(NC(=O)N2CCSc3ncccc32)cc1	none (no result: Mm-Cpn inhibitor, CCT chaperon mod)
CCN(CC)CCNC(=O)c1ccc2c(c1)NC(=O)C(CS(=O)(=O)Cc1cccc(Br)c1)N2 (configuration not stated)	PTHR1 ag inconclusive (no result: Mm-Cpn inhibitor, CCT chaperon mod)
Cc1cc(OCCn2ccnc2)cc(C(C)C)c1	none
Cc1cccc(C)c1NC(=O)C(=O)c1cn(C)c2ccccc12	Mm-Cpn inhibitor 56µM
Cc1ccc(C)c(-n2nnc(-c3nc(-c4ccc(Cl)cc4)no3)c2N)c1	none (no result: Mm-Cpn inhibitor, CCT chaperon mod)
Cc1c(Cl)cccc1NC(=O)Cn1cc(C(=O)C2CCCCC2)c2ccccc21	none (no result: Mm-Cpn inhibitor, CCT chaperon mod)
O=C1NC(=O)C(c2ccccc2[N+](=O)[O-])=C1Nc1ccc(O)c(Cl)c1	RGS4 inhibitor 12µM!
CC(=O)Nc1cccc(NC(=O)Cc2nc(-c3ccccc3)sc2-c2ccc(C)cc2)c1	Mm-Cpn inhibitor inconclusive
Cc1ccc(O)c(CO)n1	none
CC(c1cccs1)N(Cc1ccco1)C(=S)Nc1ccc(F)c(Cl)c1 (configuration not stated)	CCT chaperon mod -59
COc1ccc(CCNC(=O)C/C(C)=N/NC(=O)c2ccc(N)cc2)cc1OC	PTHR1 ag inconclusive
CSc1ccc(C2=CC(=O)C[C@H](c3ccc(F)cc3)C2)cc1	CCT chaperon mod -39
COc1ccc(Cl)cc1C(=O)OCC(=O)NC(=O)c1cccn1C	none
CCC1(C)NC(C(=O)O)Cc2c1[nH]c1ccccc21 (configuration not stated)	CCT chaperon mod -40
Cn1c(=O)n(C)c2cc([N+](=O)[O-])c(N3CCN(S(=O)(=O)c4ccc5ccccc5c4)CC3)cc21	none (no result: ERG Ets-DNA blk)
CCOc1ccc(NC2=C(Cl)C(=O)N(C3CCCCC3)C2=O)cc1	CCT chaperon mod -32
O=C(NNc1ccccc1[N+](=O)[O-])Nc1ccc(Cl)c(Cl)c1	none
COc1ccc(CCc2nc(C)ccc2O)cc1	CCT chaperon mod -67!
Cc1[nH]c2ccccc2c1CCO	CCT chaperon mod -31
O=C(COc1ccccc1)Nc1nnc(S(=O)(=O)N2CCCC2)s1	CCT chaperon mod -47
CCn1c(SCC(=O)NCc2ccc3c(c2)OCO3)nnc1-c1ccncc1	CCT chaperon mod -53
CCOc1ccc(/C=N/OCC(=O)Nc2cc(S(=O)(=O)N3CCOCC3)ccc2OC)cc1	CCT chaperon mod -84 (no result: Mm-Cpn inhibitor)
O=C(O)c1ccc(-c2nc(-c3ccccc3)cs2)cc1	none
O=C(c1cnn(-c2ccc(F)cc2)c1-n1cccc1)N1CCN(c2ccccc2)CC1	none (no result: Mm-Cpn inhibitor, CCT chaperon mod)
